Assay results taken from PubChem BioAssay (NCATS).
Results filed as inconclusive are left out. A number with no mark means an inactive call. The source made the active and inactive calls. The call rests on the fitted dose curve; in most records, active means well fitted inhibition curve with a large enough effect; inconclusive means small, poorly fitted or top-dose-only effect; inactive means no such curve, though single readings can be large or run the other way.
Potency means the concentration at half of the fitted maximal effect.

Test: S16 Schwann cell PMP22 intronic element firefly luciferase assay (AID 624032); further: nearly all actives have a fitted effect of over 30% in size
Details: S16 rat Schwann cells, PMP22 element FLuc, 24 h; series mostly up to 57.5 µM; activity change, negative = inhibition: at the top concentration
Text: Charcot-Marie-Tooth-Association [CMTA]
National Center for Advancing Translational Sciences [NCATS]
Charcot-Marie-Tooth (CMT) disease was first characterized by Jean-Martin Charcot and Pierre Marie in France and, independently, by Howard Henry Tooth in England in 1886. CMT is one of the most common inherited neurological diseases, affecting approximately 1 in 2,500 Americans. […] The most prevalent type of CMT is known as CMT1A and caused by a duplication of the PMP22 gene which leads to over-expression of this protein. PMP22 is a glycosylated intrinsic membrane protein accounting for 2-5% of the myelin protein content, and its over-expression results in demyelination and subsequently axonal loss.
A pair of cellular transcription-based assays was developed in the S16 rat Schwann cell lines (Hai, M., et al., 2002) stably transfected with orthogonal reporters - firefly luciferase (Fluc) and beta-lactamase (beta-Lac) - whose expression is driven by an intronic regulatory element of the PMP22 gene (Jones, E.A., et al., 2011) to recapitulate endogenous expression of PMP22. The current assay employs Fluc to report on PMP22 expression. A comprehensive library of approved drugs, the NCGC Pharmaceutical Collection (Huang, R., et al., 2011), was screened in the cross-validating platform of the orthogonal reporter assays to identify drug modulators inhibitory towards PMP22 expression.
A set of counter-screens was devised to address non-specific activity of the library. An ATP-dependent CellTiter-Glo assay (developed by Promega Corp) was utilized to control cell viability. In addition, biochemical Fluc enzyme assay was performed to assess direct inhibition of the Fluc enzymatic activity.
Hai, M., Muja, N., DeVries, G.H., Quarles, R.H. and Patel, P.I. Comparative analysis of Schwann cell lines as model systems for myelin gene transcription studies. J Neurosci Res, 2002. 69(4): pp 497-508
Huang, R., Southall, N., Wang, Y., Yasgar A., Shinn P., Jadhav, A. , Nguyen, D.-T. and Austin, C.P., The NCGC pharmaceutical collection: a comprehensive resource of clinically approved drugs enabling repurposing and chemical genomics. Sci Transl Med, 2011. 3(80): p. 80ps16.
S16 Schwann cell PMP22 intronic element firefly luciferase assay
The FLuc-expressing S16 cells were seeded in white solid 1536-well plates at between 500-750 cells/4uL in DMEM medium containing 10% FBS, w/o phenol red. After overnight incubation at 37 degree Celsius/5% C02, 23 nL of compounds or DMSO were delivered to each well using a pin tool, followed by 24h-incubation at 37 degree Celsius/5% C02. Then 4 uL ONE-Glo luminescent substrate mix (Promega) was added to each well. Luminescence was measured on a ViewLux plate reader (Perkin Elmer). The % activity was determined by normalizing to the average readings of PTC124 (a positive control) - treated cells relative to DMSO-treated cells (0% Activity). The concentration-effect curves were then classified based on curve quality (r2), response magnitude and degree of measured activity.
In the case of COc1ccnc(CS(=O)c2nc3ccc(OC(F)F)cc3[nH]2)c1OC (configuration not stated), the “activity change, negative = inhibition” value is reported as -2.95%.
With CS(=O)(=O)c1ccc(C2=C(c3ccccc3)C(=O)OC2)cc1 the “activity change, negative = inhibition” value was -29.2%.
With COc1c(C)c2c(c(O)c1CC=C(C)CCC(=O)OCCN1CCOCC1)C(=O)OC2 the Potency was 5.1 µM (active).
With N#Cc1c(N(CC(=O)O)CC(=O)O)sc(C(=O)O)c1CC(=O)O the “activity change, negative = inhibition” value was 9.97%.
In the case of CC(C)CN(C[C@@H](O)[C@H](Cc1ccccc1)NC(=O)O[C@H]1CO[C@H]2OCC[C@H]21)S(=O)(=O)c1ccc(N)cc1, the “activity change, negative = inhibition” value is reported as -7.57%.
For CN1CCN2c3ncccc3Cc3ccccc3C2C1 (configuration not stated), the “activity change, negative = inhibition” value was -3.51%.
In the case of NCC1CCC(C(=O)O)CC1 (configuration not stated), the “activity change, negative = inhibition” value is reported as -8.89% [at 25.7 µM].
With COc1cc2c(cc1OC)CC(=O)N(CCCN(C)C[C@H]1Cc3cc(OC)c(OC)cc31)CC2 the “activity change, negative = inhibition” value was -12.6%.
In the case of C=C1c2cccc(O)c2C(O)=C2C(=O)[C@@]3(O)C(O)=C(C(N)=O)C(=O)[C@@H](N(C)C)[C@@H]3[C@@H](O)[C@H]12, the “activity change, negative = inhibition” value is reported as -11.6% [at 25.7 µM].
For O=C(O)c1nc(=O)[nH]c(=O)[nH]1, the Potency was 16.1 µM (active).
In the case of Clc1ccc(COC(Cn2ccnc2)c2ccc(Cl)cc2Cl)c(Cl)c1 (configuration not stated), the Potency is reported as 8.7 µM (active).
For N#CC(c1ccc(Cl)cc1)c1c(Cl)cc(-n2ncc(=O)[nH]c2=O)cc1Cl (configuration not stated), the “activity change, negative = inhibition” value was 23%.
